Experimental findings from PubChem BioAssay are described below.

Usually viability stands for a read-out of living cells in per cent, often relative to untreated cells. A word on the inhibition: it is the relative decrease from the control value, in per cent.

Records with an inconclusive call do not appear. Activity calls are given as the source filed them.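 Rule for the calls, unless noted: active = viability increase at or above a cutoff of the median across tested compounds plus 3 SD (cut at about 8.5% in these data, passing the limit was not always enough); inconclusive = some gains above the cutoff, reason not given; inactive = the rest.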

Test [1] in a line: reducers of endogenous Her2 protein level, primary screen, SKBR3 breast tumor cells, AlphaScreen, ATP viability (AID 461;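 active = Her2 level under about 52% in both replicate screens, with viability over 70% of control, limit read from the data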;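 for Her2 level: lower value means less Her2 protein in the cells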;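 for viability: percent of carrier control wells set as 100% viability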). The settings on record: 18-24 h, measured here: SKBR3 viability, ATP luminescence, at 10 µM. Background: Bead proximity is the source of the signal in Alpha formats.
Test [2] concerns the target Receptor tyrosine-protein kinase erbB-2 (Homo sapiens) (UniProt P04626). Described as above. The settings on record: 18-24 h, at 10 µM, stronger effect = lower value.
Test [3] is described as follows: SK-BR-3 cell growth inhibitors, pilot screen, 24 h, human (AID 572;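 active = viability at or below 10% of carrier control in both of two separate runs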;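 note: compound exposure lasted between 18 and 24 h rather than exactly 24 h; 100% = carrier-treated control wells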). The note with it: SK-BR-3 viability, CellTiter-Glo luminescence, at 10 µM, stronger effect = lower value. A general note: Cellular ATP, detected with luciferase, serves as a proxy for viable cell number.
The nature of test [4]: HUVEC growth inhibition – cell-based, human, primary screen (AID 575;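 active = viability at or below 30% in both replicate assays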;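 note: 100% = median of untreated cell wells with 0.1% DMSO on each plate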). The settings on record: HUVEC proliferation, CellTiter-Glo luminescence, 72 h; at 10 µM; stronger effect = lower value.
Test [5] in a line: growth inhibitors of H69AR lung tumor, primary screen, human, duplicate replicates (AID 580;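 active = viability at or under a set limit in both replicates, limit being median viability minus 3 SD, cut at about 48% in these data, passing the limit was not always enough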;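 note: 100% = mean luminescence of untreated wells and 0% = no signal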). The settings on record: H69AR lung tumor cells viability, ATP luminescence, 72 h; at 10 µM; stronger effect = lower value.
A short description of test [6]: reversal of MRP1-mediated doxorubicin resistance, pilot screen, H69AR cells, doxorubicin co-treatment (AID 601;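 active = viability loss from added drug above about 55%, and viability with drug at most 40%, in both replicates, limit read from the data, passing the limit was not always enough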). The note with it: CellTiter-Glo, 72 h, at 10 µM; for differential viability (reversal): stronger effect = higher value.
A short description of test [7]: 384-well plate pilot, post-Golgi transport modulator project, inhibition of yeast transport mutant growth (AID 636; in the data active = inhibition above about 31%). The note with it: absorbance 615 nm, about 18 h, stronger effect = higher value.
Test [8] is described as follows: growth suppression of yeast trafficking mutant, preliminary HTS, modulators of trafficking downstream of Golgi apparatus project, 1536-format plate, OD 615 nm (AID 637; in the data active = inhibition above about 30%). The settings on record: yeast transport mutant growth, absorbance 615 nm, 18 h; stronger effect = higher value.
Test [9] can be described thus: OD615 S. cerevisiae growth inhibition, permissive medium, pilot counter-assay, permissive growth control for S. cerevisiae lifespan shortening project (AID 705;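 active = growth inhibition above 25% in both replicates, a cutoff set 3 SD above the mean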). The settings on record: OD615, 24 h, at 10 µM, stronger effect = higher value.
A short description of test [10]: Restrictive medium S. cerevisiae growth inhibition, OD615, pilot screen of yeast lifespan reduction project, restrictive growth control (AID 706;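 active = growth inhibition above a set limit, 3 SD over mean compound inhibition, in both replicates, cut at about 43% in these data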;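 note: modified DeaD lifespan yeast strain shifted to restrictive glucose medium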). The note with it: OD615, 48 h, at 10 µM, stronger effect = higher value.
The nature of test [11]: viability gain of MRP-1-high H69AR cells under doxorubicin, pilot screen, MRP-1 activator project, CellTiter-Glo, duplicate (AID 807).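 Note: compound pretreatment 18-22 h then 72 h combined with doxorubicin; 0% = doxorubicin alone and 100% = vehicle without doxorubicin.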 The settings on record: H69AR viability with doxorubicin, CellTiter-Glo luminescence; at 10 µM; stronger effect = higher value.
A short description of test [12]: growth suppression of beta-catenin knockout HCT116, pilot screen, human colon tumor cells (AID 823;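 active = cell viability at or below a set limit in both duplicate runs, the limit being the all-compound median minus 4 SD, cut at about 23% in these data, passing the limit was not always enough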;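 note: 0% = wells killed by 20 µM Hyamine and 100% = untreated DMSO cell wells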). The note with it: CellTiter-Glo, 60 h, at 10 µM, stronger effect = lower value.
Test [13] in a line: growth suppression of PTEN-deleted HCT116, pilot screen, cell-based, HCT116 clonal line, CellTiter-Glo (AID 824;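 active = viability at or below 27.92% in each of two runs, the all-compound median minus 4 SD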;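 note: 0% = 20 µM Hyamine control and 100% = vehicle cell control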). The settings on record: 60 h, at 10 µM, stronger effect = lower value.
Test [14] in a line: inhibitors of the yeast RAM network, pilot screen, dse1pr::URA3 reporter, 5-FOA selection (AID 869;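 active = inhibition over a set limit, the all-compound mean plus 3 SD, in both replicate runs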;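 note: 0% = DMSO wells with no growth and 100% = 10 µM 1-NA-PP1 with full growth; RAM network block rescues cells from 5-FOA so hits raise OD615 growth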). The settings on record: S. cerevisiae dse1pr::URA3 5-FOA growth, OD615, 2 d; at 10 µM; stronger effect = higher value; strain carries analog-sensitive mutant Cbk1 kinase.
A short description of test [15]: RAM signaling pathway blockade in yeast – S. cerevisiae, Pdr1DBD-CYC8 efflux-inhibited sensitized strain, primary screen (AID 1298;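 active = RAM network inhibition above 8.4% in each of two replicates, 3 SD over the compound average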;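 note: 0% = DMSO untreated cells without growth and 100% = 10 µM 1-NA-PP1 full growth; higher means more yeast growth rescued from 5-FOA killing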). The settings on record: S. cerevisiae cbk1-as DSE1-URA3 strain, 5-FOA growth OD615, 2 d; at 50 µM; stronger effect = higher value.
[16] abbreviates: H69AR cells + 2 uM doxorubicin, measured here: viability with 2 uM doxorubicin, stronger effect = lower value.
The mark [17] stands for this setting: H69AR cells, compound alone cytotoxicity.

Chain of Receptor tyrosine-protein kinase erbB-2 (Homo sapiens) (P04626 whole entry, looked up): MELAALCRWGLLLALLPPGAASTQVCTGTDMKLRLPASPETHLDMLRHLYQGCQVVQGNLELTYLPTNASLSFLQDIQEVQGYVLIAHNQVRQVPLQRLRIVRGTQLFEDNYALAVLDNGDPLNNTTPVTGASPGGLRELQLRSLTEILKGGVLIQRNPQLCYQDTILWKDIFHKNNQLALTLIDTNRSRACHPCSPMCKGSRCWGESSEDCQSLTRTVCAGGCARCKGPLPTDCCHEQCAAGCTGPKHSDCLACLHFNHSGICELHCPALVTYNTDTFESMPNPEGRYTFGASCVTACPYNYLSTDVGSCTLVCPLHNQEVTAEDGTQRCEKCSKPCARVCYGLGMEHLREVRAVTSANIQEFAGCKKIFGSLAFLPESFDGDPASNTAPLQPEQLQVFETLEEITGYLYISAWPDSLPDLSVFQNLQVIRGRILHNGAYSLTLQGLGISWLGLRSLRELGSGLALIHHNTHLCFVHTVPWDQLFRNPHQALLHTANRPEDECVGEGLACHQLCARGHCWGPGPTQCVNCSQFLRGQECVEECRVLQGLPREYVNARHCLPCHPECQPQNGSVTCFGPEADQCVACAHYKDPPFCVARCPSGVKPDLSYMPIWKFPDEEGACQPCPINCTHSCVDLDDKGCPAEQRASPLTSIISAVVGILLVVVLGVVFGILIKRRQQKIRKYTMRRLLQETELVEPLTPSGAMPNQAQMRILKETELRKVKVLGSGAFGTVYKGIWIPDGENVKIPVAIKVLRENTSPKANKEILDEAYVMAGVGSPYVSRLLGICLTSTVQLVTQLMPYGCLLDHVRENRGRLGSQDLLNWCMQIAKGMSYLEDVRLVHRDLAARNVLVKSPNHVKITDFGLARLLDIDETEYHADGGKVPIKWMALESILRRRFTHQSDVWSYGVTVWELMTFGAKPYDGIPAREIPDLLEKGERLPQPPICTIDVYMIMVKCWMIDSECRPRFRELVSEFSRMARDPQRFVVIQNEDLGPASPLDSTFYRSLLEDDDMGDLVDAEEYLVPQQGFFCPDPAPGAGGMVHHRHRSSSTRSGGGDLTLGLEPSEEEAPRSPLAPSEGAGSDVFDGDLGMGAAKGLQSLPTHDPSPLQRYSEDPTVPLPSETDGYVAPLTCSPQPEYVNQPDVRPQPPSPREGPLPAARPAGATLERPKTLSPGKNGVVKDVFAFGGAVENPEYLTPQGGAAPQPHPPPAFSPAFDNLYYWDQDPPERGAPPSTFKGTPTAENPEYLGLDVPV

For `O=C(OCCN=C1NS(=O)(=O)c2ccccc21)C1CC(=O)N(c2ccc(Cl)cc2)C1` (stereo not given), the viability in test [1] was 114%; in [3], 114% (inactive); in test [4], 106% (inactive); in test [5] it was 93.2% (inactive); in test [6] (setting [16]) it was 87.4%; in test [6] (setting [17]), 93.2%. Also, the viability in test [12] was 107% (inactive); in test [13], 101% (inactive). Also, the Her2 level in [2] was 99.5% (inactive). Moreover, in test [6] (H69AR cells + 2 uM doxorubicin), the differential viability (reversal) was 5.78% (inactive). In addition, the inhibition in [7] was -3.25% (inactive); in test [8] it was -1.67% (inactive); in [14] it was 0.695% (inactive). For the same compound, the growth inhibition in test [9] is 6.61% (inactive); in [10] it was -8.43% (inactive). For the same compound, the viability increase in [11] is -0.51% (inactive). Also, in test [15], the RAM network inhibition was -0.53% (inactive).
Regarding `CCCNC(=O)C1CCN(S(=O)(=O)c2ccc3nc4c(c(C(=O)O)c3c2)CCCCC4)CC1`, the viability in [1] was 99%; in [3], 99% (inactive); in test [4] it was 105% (inactive); in test [5], 98.7% (inactive); in test [6] (setting [16]) it was 96.6%; in test [6] (setting [17]), 98.7%. Besides, the viability in test [12] is 108% (inactive); in [13], 103% (inactive). In addition, the Her2 level in test [2] is 92% (inactive). Also, the differential viability (reversal) in [6] (H69AR cells + 2 uM doxorubicin) was 2.09% (inactive). The values for the inhibition in test [7], in test [8] and in test [14] were -1.87% (inactive), 8.36% (inactive) and 2.09% (inactive), respectively. Further, the growth inhibition in test [9] was 2.08% (inactive); in test [10] it was -0.39% (inactive). Also, in test [11], the viability increase is 1.14% (inactive). Besides, in test [15], the RAM network inhibition is 7.93% (inactive).
For `CN1CCN(C2=C(Cl)C(=O)N(c3cccc(Cl)c3)C2=O)CC1`, the viability in test [1] was 80.5%; in test [3] it was 80.5% (inactive); in [4], 87.7% (inactive); in test [5], 85% (inactive); in test [6] (setting [16]) it was 80.5%; in test [6] (setting [17]), 85%. In addition, the viability in test [12] was 96.3% (inactive); in test [13], 104% (inactive). Moreover, the Her2 level in [2] was 96.5% (inactive). Further, the differential viability (reversal) in test [6] (H69AR cells + 2 uM doxorubicin) was 4.44% (inactive). Also, the inhibition in test [7] is 0.26% (inactive); in test [8], 5.67% (inactive); in test [14], 0.75% (inactive). Moreover, the growth inhibition in test [9] was -16.8% (inactive); in test [10], -5.5% (inactive). In addition, in test [11], the viability increase was -1.68% (inactive). For the same compound, the RAM network inhibition in [15] was 2.62% (inactive).
In the case of `CC(=O)c1ccc(NC(=O)C2CCN(S(=O)(=O)c3cccc4cccnc34)CC2)cc1`, the viability in test [1] is 97.5%; in [3], 97.5% (inactive); in [4] it was 100% (inactive); in test [5], 84.3% (inactive); in [6] (setting [16]) it was 89.4%; in [6] (setting [17]), 84.3%. Moreover, the figures for the viability in test [12] and in test [13] were 107% (inactive) and 99.8% (inactive), respectively. The Her2 level in test [2] was 117% (inactive). The differential viability (reversal) in test [6] (H69AR cells + 2 uM doxorubicin) is -5.16% (inactive). Moreover, the inhibition in test [7] was -2.67% (inactive); in test [8], -5% (inactive); in test [14], 1.35% (inactive). Moreover, the results for the growth inhibition in [9] and in [10] were -5.1% (inactive) and -5.57% (inactive), respectively. The viability increase in test [11] was -1.12% (inactive). Besides, the RAM network inhibition in [15] is 8.91% (inactive).
Turning to `CCCCc1ccc(NC(=O)C2CCCO2)cc1` (stereo not given), the viability was 92% in test [1]; 92% (inactive) in [3]; 93.5% (inactive) in [4]; 103% (inactive) in test [5]; 82.2% in [6] (setting [16]); 103% in test [6] (setting [17]). For the same compound, the values for the viability in [12] and in test [13] were 100% (inactive) and 94.5% (inactive), respectively. Besides, the Her2 level in test [2] was 122% (inactive). Moreover, the differential viability (reversal) in test [6] (H69AR cells + 2 uM doxorubicin) was 20.8% (inactive). The inhibition in test [7] was -4.87% (inactive); in test [8], -5.33% (inactive); in test [14] it was 1.05% (inactive). The values for the growth inhibition in test [9] and in [10] were 2.46% (inactive) and 2.07% (inactive), respectively. In test [11], the viability increase was 2.53% (inactive). Further, the RAM network inhibition in test [15] is 3.17% (inactive).
